Bioassay records from PubChem BioAssay.
Compounds with a hit are over-represented: about 18% of the library has one in this group of screens.
DT40 TDP1 no CPT: qHTS for Inhibitors of human tyrosyl-DNA phosphodiesterase 1 (TDP1): qHTS in cells in absence of CPT. DT40 Tdp1-/- hTDP1 cells, no CPT, ATP luminescence, 48 h. Potency, µM (top dose mostly 46.2 µM), for inactives: at the highest dose activity change, negative = growth inhibition, usual class: inhibitors. 420,000 compounds, 15% hits. AID 686978, 2013; also: potency is read from the fitted curve at half-maximal effect; % is scaled to controls: 0 for no effect and ±100 for the full control effect; nearly all actives have a fitted effect of over 55% in size
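A cellular qHTS used chicken DT40 cells lacking endogenous Tdp1 but carrying stably transfected human TDP1. Compounds were applied without camptothecin, and cell growth kinetics were judged by ATP-dependent luminescence after ≥48 hr.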
TDP1 inh: TDP1 (human) enzyme inhibition; 350,000 compounds, 0.28% hits; AID 485290; Potency, µM (top dose mostly 130 µM), for the others: at the highest dose activity change, negative = inhibition, most hits filed as inhibitors; recombinant TDP1, AlphaScreen DNA substrate cleavage; also: potency is read from the fitted curve at half-maximal effect; % is scaled to controls: 0 for no effect and ±100 for the full control effect; nearly all actives have a fitted effect of over 40% in size
Target sequence (Q9NUW8 whole entry, looked up): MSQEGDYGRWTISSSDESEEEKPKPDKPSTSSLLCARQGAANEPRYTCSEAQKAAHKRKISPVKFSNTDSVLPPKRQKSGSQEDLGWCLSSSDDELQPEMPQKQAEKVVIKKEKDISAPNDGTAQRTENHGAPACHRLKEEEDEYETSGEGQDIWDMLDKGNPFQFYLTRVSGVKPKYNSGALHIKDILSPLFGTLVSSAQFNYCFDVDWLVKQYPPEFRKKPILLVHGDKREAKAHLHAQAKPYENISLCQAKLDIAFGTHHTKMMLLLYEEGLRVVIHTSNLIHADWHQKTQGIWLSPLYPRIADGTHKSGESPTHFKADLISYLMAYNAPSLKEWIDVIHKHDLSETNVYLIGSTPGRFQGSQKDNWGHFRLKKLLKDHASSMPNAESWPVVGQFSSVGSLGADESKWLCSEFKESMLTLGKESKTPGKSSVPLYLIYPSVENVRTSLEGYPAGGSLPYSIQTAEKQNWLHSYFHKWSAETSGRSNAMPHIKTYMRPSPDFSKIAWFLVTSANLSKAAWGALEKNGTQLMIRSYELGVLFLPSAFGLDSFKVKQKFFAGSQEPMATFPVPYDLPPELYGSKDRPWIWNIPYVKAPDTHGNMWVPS
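Tdp1 1 nM final; 15 min RT w/ cpd; substrate 15 nM, 5 min; beads 10 ug/ml, 10 min; AlphaScreen read. Neg ctrl: no enzyme.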
TGFb SMAD3 inh: TGF-b pathway inhibition; HepG2 CAGA-GFP TGF-b/SMAD3 reporter, GFP fluorescence, 18 h; TGF-beta stimulated, 500 pg/mL final; Potency, µM (titrated, usually from 46.1 µM), inactives show at the highest dose activity, negative = inhibition, most hits filed as inhibitors; 410,000 compounds, 1.2% hits; AID 588855; also: potency is read from the fitted curve at half-maximal effect; % is scaled to controls: 0 for no effect and ±100 for the full control effect; nearly all actives have a fitted effect of over 65% in size
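HEPG2 CAGA-GFP, 1000 cells/well; 2 h settle, 37 C; cpd via pin tool; TGF-b 500 pg/mL final; 18 h, 37 C; GFP imaging ex488/em500-530; %Activity normalised to -TGF-b and +DMSO controls; CRC fit, curve class.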
IL1B secr inh: inflammasome signaling inhibition, IL-1 beta readout. THP-1 LPS/ATP IL-1B secretion, AlphaLISA, 16 h; active compounds read low. activity change, % at 57.5 µM. 360,000 compounds, 4.7% hits. AID 743279; in the data active = activity change below about -50%; inconclusive = mostly about -30% to -49%; also: % is scaled to controls: 0 for no effect and ±100 for the full control effect
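Secreted IL-1B measured by AlphaLISA bead assay after 16 h compound exposure of THP-1 cells; compounds (final up to 57.5 uM) added 1 h before LPS (250 ng/mL) and ATP (1.25 mM) stimulation; lower signal means less secretion.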
TDP1 cell CPT: growth inhibition of DT40 Tdp1-/-;hTDP1 cells with camptothecin (screen for TDP1 inhibitors); chicken DT40 Tdp1-/-;hTDP1 cells + 20 nM CPT, ATP luminescence, 48 h; Potency, µM (highest dose often 46.2 µM), for the others: at the highest dose activity change, negative = growth inhibition, most hits filed as inhibitors; 420,000 compounds, 12% hits; AID 686979; also: potency is read from the fitted curve at half-maximal effect; % is scaled to controls: 0 for no effect and ±100 for the full control effect; nearly all actives have a fitted effect of over 55% in size
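Chicken DT40 Tdp1-/- cells stably complemented with human TDP1 were seeded at 400 cells/well in medium containing 20 nM camptothecin, exposed to pin-transferred compounds, and grown at 37 °C for at least 48 hr. Viability was read as ATP luminescence.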
HepG2 viability: HepG2 cytotoxicity, counter-screen for TGF-b inhibitors; HepG2 CAGA-GFP viability, ATP luminescence, 18 h; Potency, µM (titrated, usually from 46.1 µM), inactives show at the top dose activity change, negative = cytotoxicity, usual class: cytotoxic; 410,000 compounds, 0.76% hits; AID 588856; also: potency is read from the fitted curve at half-maximal effect
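CellTiter-Glo luminescence gave cytotoxicity after 18 hours at 37 degrees C. The cells were HepG2 CAGA-GFP in 1% FBS DMEM, stimulated with 500 pg/mL TGF-beta after compound addition. %Activity was normalised to no-cell wells (complete cell-killing) and DMSO (no toxicity), and curves were fitted and classified.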
* hit, by the source's call; [ ] = remark or other dose. Unless noted, calls follow the shape of the dose curve; as a rule, active = well fitted curve in the direction sought with a large enough effect; inconclusive = small, poorly fitted or top-dose-only effect, or another doubt; inactive = no such curve, though single readings can be large; an effect the other way counts as inactive or inconclusive.

For COCCCN1C(=O)C(CC(=O)NCCc2ccccn2)CC(C(=O)N2CCCCCC2)=C1C (centres undefined) the results were DT40 TDP1 no CPT -6%, IL1B secr inh 0 and TDP1 cell CPT -10%.
Screening CCC(C)c1ccc(S(=O)(=O)Nc2cccnc2)cc1 (centres undefined) returned DT40 TDP1 no CPT 29µM*, TGFb SMAD3 inh -21%, IL1B secr inh 34, TDP1 cell CPT inconclusive and HepG2 viability -23%.
Screening CN(C)c1ccc(CNC(=O)C2CCN(c3nc4ccccc4[nH]3)CC2)cc1 returned DT40 TDP1 no CPT inconclusive, TDP1 inh 3%, TGFb SMAD3 inh 0%, TDP1 cell CPT inconclusive and HepG2 viability -9%.
Cc1ccc(NC(=O)C2(C)CCN2C(=O)Cc2cc(F)ccc2F)cc1 (centres undefined) was read as DT40 TDP1 no CPT inconclusive, TGFb SMAD3 inh 15%, IL1B secr inh -6, TDP1 cell CPT -21% and HepG2 viability -1%.
`CCC1C(=O)NCCN1Cc1ccc2c(c1)CN(Cc1cc(OC)c3c(c1)OCO3)CCO2` (centres undefined) gave DT40 TDP1 no CPT inconclusive and TDP1 cell CPT -9%[9.04 µM].
COc1ccc(OCC(=O)NCC(c2ccc(OC)cc2)N2CCCCC2)cc1 (centres undefined) was read as DT40 TDP1 no CPT 6%, TDP1 inh 2%, TGFb SMAD3 inh 5%, IL1B secr inh 0, TDP1 cell CPT -16% and HepG2 viability 8%.
For CCN(Cc1ccccc1)S(=O)(=O)c1ccc(C(=O)N2CCN(c3nc4ccccc4s3)CC2)cc1 the results were DT40 TDP1 no CPT 9.2µM*, TDP1 inh 0%, TGFb SMAD3 inh -21%, IL1B secr inh -19, TDP1 cell CPT 15µM* and HepG2 viability -40%.
O=c1[nH]cc(S(=O)(=O)N2CCN(c3ccc(F)cc3)CC2)c(=O)[nH]1 was read as DT40 TDP1 no CPT 1%, TGFb SMAD3 inh -8%, IL1B secr inh 6, TDP1 cell CPT -9% and HepG2 viability -12%.
Cc1cc(N2CCN(C(c3ccnc4ccccc34)c3nnnn3-c3c(C)cccc3C)CC2)c2ccccc2n1 (centres undefined) was read as DT40 TDP1 no CPT 4.6µM*, IL1B secr inh -56* and TDP1 cell CPT 6.5µM*.
`Cc1ccc(SCC(=O)Nc2ccc(N3CCN(C)CC3)c(F)c2)cc1` gave DT40 TDP1 no CPT 21µM*, TDP1 inh 1%, TGFb SMAD3 inh inconclusive, IL1B secr inh 11, TDP1 cell CPT inconclusive and HepG2 viability -39%.
CCOC(=O)Nc1nc(-c2ccc(Cl)cc2Cl)cs1 was read as DT40 TDP1 no CPT 10µM*, TDP1 inh 3%, TGFb SMAD3 inh -10%, IL1B secr inh -29, TDP1 cell CPT inconclusive and HepG2 viability -7%.
`CCOC(=O)C1CCCN(C(=O)Cn2nc(Cc3cccnc3)c3ccccc3c2=O)C1` (centres undefined) gave DT40 TDP1 no CPT 11%, TDP1 inh 7%, TGFb SMAD3 inh 7%, IL1B secr inh -16, TDP1 cell CPT 8% and HepG2 viability 3%.
For CC(CN(C)Cc1nc(Cc2cccc(C(F)(F)F)c2)no1)CN1CCCC1 (centres undefined) the results were DT40 TDP1 no CPT 23µM*, TDP1 inh 6%, TGFb SMAD3 inh -4%, IL1B secr inh -11, TDP1 cell CPT 21µM* and HepG2 viability -12%.
O=C(c1ccco1)N1CCC2CC1c1c(Cl)cccc12 (centres undefined) was read as DT40 TDP1 no CPT inconclusive, TGFb SMAD3 inh 5%, IL1B secr inh 24, TDP1 cell CPT inconclusive and HepG2 viability -7%.
Screening O=C(NNC(=O)C(c1ccccc1)c1ccccc1)c1ccccn1 returned DT40 TDP1 no CPT 2.3µM*, TDP1 inh 8%, TGFb SMAD3 inh inconclusive, IL1B secr inh -68*, TDP1 cell CPT 2.9µM* and HepG2 viability -21%.
Cc1cccc(-n2nnc(C(=O)NC3CCCc4ccccc43)c2N)c1 (centres undefined) was read as DT40 TDP1 no CPT 18µM*, TDP1 inh 2%, TGFb SMAD3 inh -1%, IL1B secr inh -16, TDP1 cell CPT inconclusive and HepG2 viability -22%.
`CCOC(=O)c1[nH]c2ccc(OC)cc2c1NC(=S)N1CCN(c2cccc(C)c2C)CC1` gave DT40 TDP1 no CPT inconclusive, TDP1 inh 1%, TGFb SMAD3 inh 18µM*, IL1B secr inh -7, TDP1 cell CPT inconclusive and HepG2 viability 10µM*.
O=[N+]([O-])c1cccc(C=Nc2cc3c(cc2Br)OCCO3)c1 was read as DT40 TDP1 no CPT -4%, TDP1 inh 6%, TGFb SMAD3 inh -9%, IL1B secr inh -16, TDP1 cell CPT 0% and HepG2 viability -28%.
C=CCOc1ccc(C(=O)Nc2ccc3c(c2)n(C)c(=O)n3C)cc1 was read as DT40 TDP1 no CPT inconclusive, TGFb SMAD3 inh 23%, IL1B secr inh 6, TDP1 cell CPT -23% and HepG2 viability -25%.
For O=C(ONc1ccc(N=NC(=O)c2ccccc2O)cc1)c1ccccc1 the results were DT40 TDP1 no CPT 6.5µM*, TDP1 inh 8%, TGFb SMAD3 inh -11%, IL1B secr inh 39, TDP1 cell CPT 7.3µM* and HepG2 viability -24%.
For COC(=O)Cn1c(=O)c2cccn2c2cccnc21 the results were DT40 TDP1 no CPT -17%, TDP1 inh 3%, TDP1 cell CPT 9% and HepG2 viability 1%.
Screening O=S(=O)(NCCc1nnc2ccc(SCc3c(F)cccc3Cl)nn12)c1ccccc1 returned DT40 TDP1 no CPT 23µM*, TDP1 inh 3%, TGFb SMAD3 inh -23%, TDP1 cell CPT inconclusive and HepG2 viability -28%.
Screening CCCOc1ccc(N2CC(C(=O)NC(C)C)CC2=O)cc1 (centres undefined) returned DT40 TDP1 no CPT -5%, TDP1 inh -2%, TGFb SMAD3 inh -4%, IL1B secr inh 12, TDP1 cell CPT 2% and HepG2 viability -17%.
`CC(=O)Nc1ccc(NC(=O)CCc2nc3ccccc3c(=O)[nH]2)cc1` gave DT40 TDP1 no CPT -13%, TGFb SMAD3 inh 1%, IL1B secr inh 27, TDP1 cell CPT -5% and HepG2 viability 3%.
For CC1(C)[C@@H](OC(=O)CCC(=O)O)CC[C@]2(C)[C@H]3C(=O)C=C4[C@@H]5C[C@@](C)(C(=O)O)CC[C@]5(C)CC[C@@]4(C)[C@]3(C)CC[C@@H]12 the results were DT40 TDP1 no CPT 1%[21.1 µM] and TDP1 cell CPT -12%[21.1 µM].
